From PubChem BioAssay
Hits are enriched below; roughly 1.4% of the tested compounds scored in any of these assays.
hERG WT inh – inhibitors of human wildtype KCNH2 potassium channel; actives 0.37% (n = 340,000); Q12809; U2OS, BacMam KCNH2, thallium flux FluxOr; hits give low values; activity change, % at 1.84 µM; AID 720551;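 active = maximum activity change below -70%; inconclusive = maximum activity change between -70% and -50%; inactive = maximum activity change above -50%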; also: % is scaled to controls: 0 for no effect and ±100 for the full control effect
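U2OS cells transduced with wild-type KCNH2 virus are loaded with FluxOr dye for 45 min, and thallium flux is measured in kinetic reads before and after stimulation buffer. Rate constants are normalized to DMSO controls.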
MmCpn inh – inhibitors of Methanococcus maripaludis chaperonin TRiC (MmCpn). purified Mm-Cpn ATPase, ADP Transcreener TR-FRET. Potency, µM (top dose mostly 76.9 µM), for inactives: top-dose activity, negative = inhibition, hits mostly inhibitors. actives 0.031% (n = 330,000); also: potency is read from the fitted curve at half-maximal effect; % is scaled to controls: 0 for no effect and ±100 for the full control effect; nearly all actives have a fitted effect of over 80% in size
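TR-FRET (320 nm excitation; 590 and 665 nm emission) reports ADP made from 10 uM ATP by 25 nM enzyme; compounds were preincubated 10 min, reaction run 30 min, both at 37°C.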
uPA generation – inhibitors of cell surface uPA generation | cell surface uPA generation assay, qHTS | Potency, µM (highest dose often 38.3 µM), without a hit: at the highest dose activity change, negative = inhibition, actives largely listed as inhibitors | actives 0.31% (n = 330,000) | AID 540303; active = well fitted inhibition curve with a large enough effect; inconclusive = small, poorly fitted or top-dose-only effect; inactive = no such curve, though single readings can be large or run the other way; tested in mouse RAW 264.7 cells; also: potency is read from the fitted curve at half-maximal effect; % is scaled to controls: 0 for no effect and ±100 for the full control effect; nearly all actives have a fitted effect of over 55% in size
KCNH2 3.1 block – inhibitors of human KCNH2 3.1 potassium channel isoform; U2OS KCNH2 3.1, thallium flux FluxOr; hits give low values; activity change, % (tested at about 1.8 µM); actives 0.95% (n = 340,000); AID 720553;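 active = maximum activity change below -70%; inconclusive = maximum activity change from -70% to -50%; inactive = maximum activity change above -50%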;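 also: thallium influx rate constant from kinetic fluorescence after stimulation buffer; % is scaled to controls: 0 for no effect and ±100 for the full control effect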
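Channel expression came from 3.1 mutant virus (1.77 x 10^8 /mL) applied to suspended U2OS cells for 4 h. Flux was tracked with FluxOr dye plus Red40 quencher, and kinetic rate constants normalized to controls.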
ASM inhibitor – blocks human secretory acid sphingomyelinase; P17405; actives 0.006% (n = 340,000); Potency, µM (titrated, usually from 57.5 µM), for inactives: at the highest dose activity change, negative = inhibition, most hits filed as inhibitors; placental ASM, HMU-PC fluorogenic substrate, 60 min; also: potency is read from the fitted curve at half-maximal effect
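HMU-PC0 cleavage (9 uM final) by human placental ASM, 60 min at 37 °C following 10 min compound exposure at RT; stopped at pH 10, fluorescence Ex 386/Em 447 nm.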
p53 reactivation – re-activators of mutant p53. H1299 p53-A138V BP100-luciferase reporter, luminescence, 24 h. Potency, µM (doses to about 92.2 µM), for inactives: top-dose activity change, positive = activation, hits mostly activators. actives 0.063% (n = 320,000). AID 504706; also: potency is read from the fitted curve at half-maximal effect; % of control where 0% means no effect; nearly all actives have a fitted effect of over 45% in size
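H1299 (p53-null), stable ts p53-A138V + BP100-Luc; 1000 cells/well, Opti-MEM/10% FBS; cpd 4 pt, 1:5; 24 h, 37 deg C, 5% CO2; detection reagent 10 min RT; luminescence.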
An asterisk follows results filed as active; i = inactive; ? = inconclusive; / = not tested or not shown. Unless noted, calls follow the shape of the dose curve; as a rule, active = well fitted curve in the direction sought with a large enough effect; inconclusive = small, poorly fitted or top-dose-only effect, or another doubt; inactive = no such curve, though single readings can be large; an effect the other way counts as inactive or inconclusive.

SMILES	hERG WT inh	MmCpn inh	uPA generation	KCNH2 3.1 block	ASM inhibitor	p53 reactivation
CCOCCOC(=O)c1[nH]c2c(c1C)C(=O)CC(c1ccccc1)C2 (stereo not given)	-3	1%	2%	17	-3%	11%
Cc1cc2ncc(-c3ccc(Cl)cc3)c(N)n2n1	14	2%	3.5µM*	6	1%	3%
CCN(CC)C(=O)Cn1cc(C(=O)C(=O)Nc2ccc3c(c2)OCO3)c2ccccc21	-1	/	/	2	/	/
CCc1ccc(-c2csc(NC(=O)Oc3ccccc3)n2)cc1	1	-1%	1%	-1	0%	14µM*
Cc1cc(C[n+]2cc(Cl)ccc2N)c2ncccc2c1	30	1%	-11%	-6	-2%	-2%
COc1ccc(C[C@H]2CN3C(=NC[C@H]3C)N2CCNC(=O)c2ccc(C)c(Br)c2)cc1	-35	/	?	-76*	2%	-3%
COc1ccccc1CCC(=O)Nc1ccc(S(=O)(=O)Nc2ncccn2)cc1	-10	/	/	4	/	/
Cc1cc2[nH]c(=O)c(=O)[nH]c2cc1S(=O)(=O)N1CCN(c2cccc(C)c2C)CC1	-2	-6%	19%	-2	?	12%
COc1ccc(OC)c(NC(=O)c2cccc(N3C(=O)C4C5CCC(C5)C4C3=O)c2)c1 (stereo not given)	-1	0%	-13%	-6	0%	-4%
CCc1ccc(NC(=O)COC(=O)/C=C/c2ccco2)cc1	18	-1%	5%	-121*	-1%	?
Cc1ccc(C)c(OCCCCN2CCNCC2)c1C	-1	-1%	-10%	-88*	1%	/
COC(=O)[C@H](CC(C)C)NC(=O)Cn1cnc(C(=O)Nc2ccc(C)c(C)c2)n1	7	0%	?	1	1%	14%
CCC(=O)N1CCN(c2ccc(Cl)cc2NC(=O)Cc2ccc(Cl)cc2)CC1	22	-2%	-7%	-75*	-3%	-4%
C/C(=N\NC(=O)c1cc(-c2cccnc2)nc2ccccc12)c1ccccc1O	-5	-1%	-2%	-110*	-2%	?
O=C(c1cn(-c2ccccc2)nc1-c1ccccc1)N1CCOCC1	-26	1%	-3%	-10	4%	1%
O=C(C1CCCCC1)N1C[C@H](O)[C@@H](n2cc(-c3ccc(F)cc3)nn2)C[C@@H]1c1ccccc1	-7	/	/	-10	/	/
O=c1nc(-c2ccccc2Cl)c2cc(F)ccc2[nH]1	0	0%	17%	-79*	i	/
CCC1=C(Nc2ccccc2)COC1=O	16	/	/	2	/	/
COc1cc(CCCN2C(=S)NC[C@@H]2Cc2ccccc2)cc(OC)c1OC	1	/	8%	-9	2%	-2%
COc1cc(C)c(Cl)cc1S(=O)(=O)N1CCSC1	-2	-1%	4%	25	0%	/
COCCN(Cc1cn[nH]c1-c1ccc2cc(OC)ccc2c1)C(C)C	13	2%	-1%	-5	0%	?
Cc1ccccc1C(=O)c1cccn1CC(=O)NCCN1CCN(c2cccc(C)c2C)CC1	?	-1%	-3%	-79*	-13%	-7%
O=[N+]([O-])c1cc(C(F)(F)F)ccc1NC1CCN(Cc2ccccc2)C1 (stereo not given)	-80*	2%	-4%	-91*	-3%	10%
Cc1ccc2nc(-c3cccnc3)oc2c1	-221*	-4%	-5%	-180*	2%	29%
CCn1nc(C)c(CN2CCC(C(=O)Nc3cccc(-c4cccc(F)c4)c3)CC2)c1C	?	-2%	2%	-78*	-2%	4%
SMILES	hERG WT inh	MmCpn inh	uPA generation	KCNH2 3.1 block	ASM inhibitor	p53 reactivation
COc1ccc([C@@H]2Sc3cc(OC)ccc3N(CCN(C(C)C)C(C)C)C(=O)[C@H]2OC(C)=O)cc1	-90*	2%	/	-100*	6%	-9%
O=[N+]([O-])c1ccc(Cl)c(S(=O)(=O)NCCc2ccccn2)c1	7	1%	-6%	0	0%	7%
Cc1ccc2c(C)c(C(=O)N3CCN(c4ncccn4)CC3)oc2c1C	15	1%	1%	0	-4%	/
Cc1c(NC2=CC(=O)CC(C)(C)C2)ccc([N+](=O)[O-])c1C	1	2%	-5%	-104*	0%	-2%
Cc1ccc(S(=O)(=O)N(C)Cc2ccc(C(=O)N/N=C/c3ccc(OC(F)F)cc3)cc2)cc1	?	2%	4%	-109*	4%	7%
N#Cc1nc(COc2ccc(-c3ccccc3)cc2)oc1NCCCN1CCOCC1	14	1%	-12%	?	-10%	-17%
CCCCC(CC)C(=O)Nc1cc(C(=O)NCc2ccc(C)cc2)ccc1N1CCC2(CC1)CC(c1cccc(Br)c1)=NO2 (stereo not given)	-4	-7%	6%	-9	1%	-4%
COc1cccc(-c2ccc(NC(=O)C3CCCN(CCCn4nc(C)cc4C)C3)cc2)c1 (stereo not given)	1	-3%	-5%	-74*	-4%	11%
COc1ccc(N2CCN(CCCn3ccc(NC(=O)OCc4ccccc4)nc3=O)CC2)cc1	6	/	/	?	/	/
CCOc1ccc(NC(=O)N2CCC(n3nnc4ccccc43)CC2)cc1	i	0%	-3%	-83*	9%	-1%
CC(=O)NC(c1cc(F)c2cccnc2c1O)C(C)C (stereo not given)	/	1%	/	/	/	/
COC(=O)c1c(-c2ccc(S(C)(=O)=O)cc2)sc2cc(OC)ccc12	-3	35µM*	?	18	499%	?
COc1ccccc1N1CCN(C(=O)c2ccc3c(Cl)c4c(nc3c2)CCCC4)CC1	-3	2%	4.5µM*	-10	-14%	-4%
O=C(COC(=O)/C=C/c1ccc([N+](=O)[O-])cc1)NCc1ccccc1	1	2%	-5%	-8	0%	0%
O=C(C1CCCCC1)N1C[C@@H](O)[C@H](n2cc(C3CC3)nn2)C[C@@H]1c1ccccc1	19	/	/	-21	/	/
CC(=O)Oc1cc(O)c2c(=O)c(OC(C)=O)c(-c3ccc(OC(C)=O)c(OC(C)=O)c3)oc2c1	3	/	10µM*	3	?	/
NC(=O)C1CCN(c2nc(-c3ccc([N+](=O)[O-])cc3)cs2)CC1	/	2%	/	/	/	/
O=Cc1cc2cc3c(cc2nc1Cl)OCCO3	-1	0%	-2%	34	4%	3%
Cc1nc(N/N=C/c2cccnc2)cc(N2CCOCC2)n1	2	/	/	-10	/	/
